Compounds with a hit are over-represented: about 7.4% of the library has one in this group of screens.
Rab9 promoter act – Rab9 promoter activation | Huh7 Rab9 promoter-luciferase reporter, luminescence, 24 h | Potency, µM (titrated, usually from 9.22 µM), without a hit: at the top dose activation, negative = inhibition, most hits filed as activators | hit rate 2.8% among 320,000 | AID 485297; also: % of control where 0% means no effect; nearly all actives have a fitted effect of over 60% in size
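Steps: seed 1500 Huh7 Rab9-luc cells per well, rest 2 h at 37 °C; add compound in DMSO; incubate 24 h; add luciferase reagent, 10 min ambient; read luminescence.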
FLuc counter – counter-screen for miR-21 project: firefly luciferase inhibitors or activators | P08659 | purified FLuc, Km substrates, luminescence inhibition | Potency, µM (top dose mostly 57.5 µM), inactives show top-dose activity change, negative = inhibition, hits mostly inhibitors | hit rate 6.9% among 360,000 | AID 588342;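 also: plate controls were vehicle for no effect and reference inhibitor for full effect; nearly all actives have a fitted effect of over 55% in size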
Target sequence (P08659 whole entry, looked up): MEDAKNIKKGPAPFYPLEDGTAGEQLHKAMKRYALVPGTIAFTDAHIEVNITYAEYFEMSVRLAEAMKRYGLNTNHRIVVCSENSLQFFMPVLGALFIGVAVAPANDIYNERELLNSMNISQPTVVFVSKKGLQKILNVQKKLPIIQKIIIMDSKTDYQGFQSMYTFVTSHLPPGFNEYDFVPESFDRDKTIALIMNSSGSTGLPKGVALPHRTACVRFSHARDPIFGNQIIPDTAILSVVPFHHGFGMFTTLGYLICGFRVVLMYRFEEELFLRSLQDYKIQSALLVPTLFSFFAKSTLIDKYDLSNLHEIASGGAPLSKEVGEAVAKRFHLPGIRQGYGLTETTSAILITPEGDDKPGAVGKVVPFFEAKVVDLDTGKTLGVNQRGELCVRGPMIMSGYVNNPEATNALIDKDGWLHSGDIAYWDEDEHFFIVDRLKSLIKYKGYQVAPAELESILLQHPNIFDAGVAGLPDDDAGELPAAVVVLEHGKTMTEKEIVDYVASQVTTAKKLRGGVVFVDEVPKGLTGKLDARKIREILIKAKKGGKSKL
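Purified P. pyralis luciferase, 10 nM final, with Km-level 10 uM D-luciferin and 10 uM ATP in 50 mM Tris acetate pH 7.5, 10 mM Mg acetate, 0.01% Tween-20, 0.05% BSA; 6-point qHTS titration about 60 µM downward; luminescence read.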
NPC1 promoter act – NPC1 promoter activation | Huh7 NPC1 promoter luciferase reporter, 24 h | Potency, µM (doses to about 9.22 µM), inactives show top-dose activation, hits mostly activators | hit rate 2.4% among 320,000; also: % of control where 0% means no effect; nearly all actives have a fitted effect of over 60% in size
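Quantitative HTS used a cell-based reporter: Huh7 cells stably bearing the NPC1 promoter upstream of luciferase were treated with compounds for 24 h, and promoter activation was read as luminescence.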
ELG1 genotoxic – induces genotoxicity in HEK293T cells with luciferase-tagged ELG1. HEK293T ELG1-luciferase reporter, luminescence, 16 h. Potency, µM (highest dose often 46 µM), for the others: top-dose activity change, positive = activation, most hits filed as activators. hit rate 1.3% among 330,000; also: % of control where 0% means no effect; nearly all actives have a fitted effect of over 60% in size
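16 hr compound incubation (37 °C, 5% CO2) of HEK293T cells carrying luciferase-tagged ELG1; luciferase then measured by ONE-Glo luminescence after 30 min at RT.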
SMN2 splice enh – enhancers of SMN2 splice variant expression | hit rate 2.8% among 210,000 | Potency, µM (top dose mostly 46.1 µM), for inactives: top-dose activity change, positive = activation, most hits filed as activators | HEK293 SMN2-luciferase splicing reporter, luminescence, 30-36 h; also: % of control where 0% means no effect; nearly all actives have a fitted effect of over 55% in size
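qHTS luciferase splicing reporter: luminescence rises when SMN2 exon 7 is included in transfected HEK293 cells. Compound exposure lasted 30-36 h at 37C, with 4.5 mM final sodium butyrate as control, followed by a ONE-Glo read.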
* = called active by the depositor; [ ] = remark or other dose. Calls follow the shape of the dose curve; as a rule, active = well fitted curve in the direction sought with a large enough effect; inconclusive = small, poorly fitted or top-dose-only effect, or another doubt; inactive = no such curve, though single readings can be large; an effect the other way counts as inactive or inconclusive. Potency is read from the fitted curve at half-maximal effect.

For COc1ccc(-c2cn(CCCOCc3ccccc3)nn2)cc1 the results were Rab9 promoter act 0%, FLuc counter -2%, NPC1 promoter act 3% and ELG1 genotoxic 0%.
Brc1ccccc1-n1ncc2c1ncn1nc(Cc3ccccc3)nc21 was read as FLuc counter 17µM* and SMN2 splice enh 22%.
For COc1ccccc1/C=C/C(=O)Nc1cccc(C(C)=O)c1 the results were Rab9 promoter act 27%, FLuc counter 11µM*, NPC1 promoter act 20%, ELG1 genotoxic 1% and SMN2 splice enh 13%.
Screening COc1cccc(OC)c1C(=O)Nc1cccc(-c2cn3ccsc3n2)c1 returned FLuc counter 24µM*.
`CCNC(=O)c1ccc(CSc2nc3cccnc3n2Cc2ccc(OC)cc2)cc1` gave FLuc counter 21µM*.
For NS(=O)(=O)c1ccc(NC(=O)/C=C/c2cn(-c3ccccc3)nc2-c2cccc(Cl)c2)cc1 the results were Rab9 promoter act -9%, FLuc counter -4%, NPC1 promoter act -5%, ELG1 genotoxic 16% and SMN2 splice enh -13%.
`CC1CCC(NC(=O)c2cc3c(s2)CCCC3)CC1` (stereo not given) gave Rab9 promoter act inconclusive, FLuc counter 12µM*, NPC1 promoter act inconclusive and ELG1 genotoxic inconclusive.
`O=C(Nc1ccc(C(=O)O)cc1)/C(=C\c1ccc2c(c1)OCO2)NC(=O)c1ccc(Br)o1` gave Rab9 promoter act 0%, FLuc counter -12%, NPC1 promoter act -1%, ELG1 genotoxic 4% and SMN2 splice enh 16%.
CCCc1ccc(-c2ccc(C(=O)O)cc2)nc1 was read as Rab9 promoter act 0.4µM*, FLuc counter 1.5µM*, NPC1 promoter act inconclusive, ELG1 genotoxic inconclusive and SMN2 splice enh 2.5µM*.
For Cn1cc(CNC(=O)c2ccc3nc(Cc4ccccc4F)oc3c2)cn1 the results were Rab9 promoter act inconclusive, FLuc counter 24µM*, NPC1 promoter act 2.8µM* and ELG1 genotoxic inconclusive.
C/C(=N\Nc1ccc(Cl)c(C(=O)O)c1)c1ccccn1 was read as Rab9 promoter act 9%, FLuc counter -18%, NPC1 promoter act 16% and ELG1 genotoxic 10%.
`COc1ccc2c(c1)-c1nc(NC(=O)c3cccc(Br)c3)sc1CC2` gave FLuc counter -13% and SMN2 splice enh -26%.
O=c1[nH]cccc1-c1nc2ccccc2[nH]1 was read as Rab9 promoter act 29%, FLuc counter inconclusive, NPC1 promoter act inconclusive and ELG1 genotoxic inconclusive.
Screening COC(=O)c1ccc(NC(=O)Nc2cccc(F)c2)cc1 returned Rab9 promoter act 1.8µM*, FLuc counter 4.8µM*, NPC1 promoter act inconclusive and ELG1 genotoxic 7%.
For O=C(N/N=C/c1cc(Br)cs1)c1c[nH]c2ccccc12 the results were Rab9 promoter act 24%, FLuc counter 17µM*, NPC1 promoter act inconclusive and ELG1 genotoxic 8%.
Oc1oc(-c2ccccc2)nc1/C=N/c1nccs1 was read as Rab9 promoter act 12%, FLuc counter 12µM*, NPC1 promoter act 2%, ELG1 genotoxic 2% and SMN2 splice enh inconclusive.
`COc1ccc(Nc2nc3ccc(C)cc3nc2-n2nc(C)cc2C)cc1Cl` gave FLuc counter -1% and SMN2 splice enh -7%.
Screening O=C(Nc1nc2ccsc2c(=O)s1)c1ccc(F)cc1 returned Rab9 promoter act 0.28µM*, FLuc counter 0.54µM*, NPC1 promoter act 0.4µM* and ELG1 genotoxic inconclusive.
`COc1cc(/C=C2\SC(=S)N(c3cccnc3)C2=O)ccc1O` gave Rab9 promoter act -2%, FLuc counter -7%, NPC1 promoter act -3% and ELG1 genotoxic 1%.
CC(Oc1ccc(F)cc1)C(=O)Nc1nc(-c2ccc(F)cc2)ns1 (stereo not given) was read as FLuc counter inconclusive and SMN2 splice enh -44%.
COc1ccc(Nc2nc3ccccc3c3nnc(C)n23)cc1Cl was read as FLuc counter 24µM* and SMN2 splice enh 0%.
O=C(O)c1cc(S(=O)(=O)O)cc(Nc2c3ccccc3nc3ccccc23)c1O was read as Rab9 promoter act -5%, FLuc counter 8.5µM*, NPC1 promoter act 4% and ELG1 genotoxic -4%.
For COc1cc(/C=N/N=C2/C(=O)Nc3ccccc32)cc(OC)c1O the results were Rab9 promoter act -1%, FLuc counter 17µM*, NPC1 promoter act -1%, ELG1 genotoxic 2% and SMN2 splice enh 20%.
For C=CCn1c(C)cc(C(=O)COC(=O)c2ccc(N)c([N+](=O)[O-])c2)c1C the results were Rab9 promoter act 1.3µM*, FLuc counter 3µM*, NPC1 promoter act 4µM*, ELG1 genotoxic 2.6µM* and SMN2 splice enh 13µM*.
`Cc1ccc(-c2cc(C(=O)N3CCCC3)no2)cc1` gave Rab9 promoter act inconclusive, FLuc counter 0.76µM*, NPC1 promoter act inconclusive, ELG1 genotoxic 0.23µM* and SMN2 splice enh 0.89µM*.
Screening COc1cccc(/C=N/N2CCN(c3ccccc3OC)CC2)c1 returned Rab9 promoter act 3.2µM*, FLuc counter 12µM*, NPC1 promoter act inconclusive, ELG1 genotoxic 16µM* and SMN2 splice enh 13µM*.
Screening COc1ccc(/C(C)=N/NS(=O)(=O)c2ccccc2)c(OC)c1 returned Rab9 promoter act -3%, FLuc counter -4%, NPC1 promoter act -3%, ELG1 genotoxic -6% and SMN2 splice enh -3%.
CCC1=C2CC[C@H]3C(=O)N(c4ccccc4)C(=O)[C@H]3[C@H]2[C@@]2(Cc3ccccc3)C(=NCCOC)OC(=O)N2C1=O was read as SMN2 splice enh -3%.
For CCc1c(C)nc2[nH]nc(-c3ccccc3)n2c1=O the results were Rab9 promoter act 9%, FLuc counter 21µM*, NPC1 promoter act 14% and ELG1 genotoxic inconclusive.
`Cc1ccc(Nc2nc(N)nc(CSC(=S)N3CCOCC3)n2)cc1` gave Rab9 promoter act inconclusive, FLuc counter 15µM*, NPC1 promoter act 2.8µM*, ELG1 genotoxic inconclusive and SMN2 splice enh inconclusive.
`Cc1cc(NC(=O)c2ccc(-c3ccc(Br)cc3)o2)cc(-c2nc3ncccc3o2)c1O` gave FLuc counter 3% and SMN2 splice enh 25%.

Compound activity (PubChem)
